Reference: the supplement of paper PMC3334620
In all, about 33,000 sequences were measured (“E-score (-0.5 to 0.5)”: median about -0.041, highest 2% from about 0.37 on). This is one part of a sample in which the highest values are shown more often than they occur.

Molecular target: T1, Ecm22 (UniProt Q05958)
T1 sequence: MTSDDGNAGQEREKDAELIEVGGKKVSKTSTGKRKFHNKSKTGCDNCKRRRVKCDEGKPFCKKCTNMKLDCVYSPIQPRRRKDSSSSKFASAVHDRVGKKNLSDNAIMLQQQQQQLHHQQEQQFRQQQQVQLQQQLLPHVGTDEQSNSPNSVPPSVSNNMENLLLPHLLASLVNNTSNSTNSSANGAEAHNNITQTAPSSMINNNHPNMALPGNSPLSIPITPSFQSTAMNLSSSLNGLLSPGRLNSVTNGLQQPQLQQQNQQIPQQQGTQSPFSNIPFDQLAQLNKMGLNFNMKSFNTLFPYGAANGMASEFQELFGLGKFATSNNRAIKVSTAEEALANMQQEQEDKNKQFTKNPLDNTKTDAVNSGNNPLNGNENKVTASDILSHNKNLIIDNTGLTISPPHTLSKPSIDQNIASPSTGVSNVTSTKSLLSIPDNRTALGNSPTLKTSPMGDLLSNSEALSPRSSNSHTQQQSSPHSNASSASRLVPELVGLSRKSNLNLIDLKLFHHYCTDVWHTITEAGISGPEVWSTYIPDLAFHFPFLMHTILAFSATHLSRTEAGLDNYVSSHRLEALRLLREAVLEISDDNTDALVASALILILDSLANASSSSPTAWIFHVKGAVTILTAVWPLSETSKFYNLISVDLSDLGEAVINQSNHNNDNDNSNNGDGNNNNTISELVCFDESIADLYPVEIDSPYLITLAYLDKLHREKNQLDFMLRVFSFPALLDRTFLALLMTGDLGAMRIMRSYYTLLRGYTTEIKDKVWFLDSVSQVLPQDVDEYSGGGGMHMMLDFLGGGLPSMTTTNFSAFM
Assay: PBM E-score (8-mer binding enrichment) (E-score (-0.5 to 0.5)); higher = stronger / more preferred TF binding
Settings: protein concentration: 200 nM; construct: GST-full length
How it was run: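 Universal all-10-mer Agilent arrays, fresh or stripped once, were converted to double-stranded form by primer extension. GST-tagged yeast transcription factors from PURExpress in vitro transcription/translation, full-length or DNA-binding domain only, were applied at about 100-200 nM and detected with fluorescent anti-GST. After masliner normalisation, the Universal PBM Analysis Suite scored each ungapped eight-base word together with its reverse complement by E-score.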

Row | Sequence | PBM E-score
1 | GGTACGGA | 0.413
2 | ACGATCGG | 0.274
3 | CTGAACGC | 0.023
4 | ACATTCGG | 0.0251
5 | AAAAACAG | -0.0439
6 | ATACGATG | 0.472
7 | CCCGCAAA | 0.148
8 | AAACGAAT | 0.453
9 | AGACGGCG | -0.0146
10 | CTACTGCA | -0.158
11 | GACGTAAC | -0.079
12 | AGGTTAGA | -0.186
13 | ACTGGAAA | -0.0956
14 | CTATCGTC | -0.0492
15 | GGCTCGGA | 0.0976
16 | CGTGTGTC | 0.0878
17 | CGAAGGCG | 0.124
18 | CGACCTCG | 0.183
19 | ATAAACGG | 0.408
20 | CTTACGGA | 0.0416
21 | CGCTCACC | 0.112
22 | CTACCCAG | -0.0541
23 | TAGTCTAA | -0.04
24 | TGCGACCA | 0.215
25 | GACGAACA | 0.0113

Row | Sequence | PBM E-score
26 | TAAACGTA | 0.38
27 | GCATTTAC | -0.0379
28 | CTACGGTC | 0.0518
29 | ATTTACGG | 0.31
30 | ACGTCGTA | 0.464
31 | GAAAACGA | 0.306
32 | ACGACGCG | 0.407
33 | ACTATACA | 0.108
34 | GCGAGGAC | 0.0393
35 | CATTTAGC | 0.0683
36 | CACCCCAG | -0.0849
37 | CGCCACTC | -0.016
38 | AGATCGAA | -0.0769
39 | CACGTAAC | -0.149
40 | ATGATACA | -0.0736
41 | CATACGCA | 0.216
42 | CCGACGTA | 0.208
43 | ATTGTACA | -0.0596
44 | ACGTAGCA | 0.0433
45 | CCTGTACA | -0.174
46 | CCGTACAG | 0.388
47 | CGTCCGCC | -0.111
48 | CCGTACAA | 0.4
49 | GGATCGTA | 0.434
50 | CTACGGGA | 0.146

Row | Sequence | PBM E-score
51 | GACGCAAA | 0.114
52 | ACCAGGCT | -0.198
53 | ATTTGGCC | -0.258
54 | CGGTACGC | 0.315
55 | TAGTGGCA | -0.179
56 | ACACTCCT | -0.163
57 | AATACCGG | -0.042
58 | AAGTCGTC | 0.139
59 | CGTACATA | 0.414
60 | TGGACCCA | -0.131
61 | AGTATACC | 0.0306
62 | GCTCGTAC | 0.486
63 | ACGACGAC | 0.364
64 | CACGAGCA | 0.0712
65 | CGCGGAGC | 0.116
66 | ACTCGGAT | 0.318
67 | AGTACAGC | -0.113
68 | ATCGTAGG | 0.144
69 | TATGATGA | 0.00697
70 | TACGAAAA | 0.423
71 | CTACGAGA | 0.385
72 | ACGAGGAG | 0.349
73 | ATCTCCTC | -0.0702
74 | AATAGTTG | -0.116
75 | ATGGAACA | -0.322

Row | Sequence | PBM E-score
76 | CACGTCCG | -0.21
77 | CATACGAG | 0.481
78 | ATGCAAAG | 0.0339
79 | ACTATACT | 0.144
80 | CCACCAAA | -0.13
81 | TGCAAGAA | -0.0877
82 | AGTCGTCC | -0.0209
83 | CAGGTACG | 0.423
84 | ACCGTTCT | 0.135
85 | CTACCAAG | -0.23
86 | ACGAAACT | 0.369
87 | TTCCACAA | -0.0103
88 | AGTATAAG | 0.109
89 | CGTAAAGA | 0.389
90 | GATGTTGC | 0.00895
91 | CCTTCCGC | -0.184
92 | TGCACGAA | 0.109
93 | CGTTTAAC | 0.465
94 | ACGACAAT | 0.368
95 | GTCAGGGA | -0.19
96 | ACACGGTA | 0.108
97 | AGAACGAA | 0.422
98 | ACTCGTGC | 0.0518
99 | AAGATCAA | -0.0315
100 | TATACGCA | 0.415

Row | Sequence | PBM E-score
101 | AGTCCCAA | -0.193
102 | GGCACAAC | -0.169
103 | ACCCAGCG | -0.184
104 | AGTACCAT | 0.0273
105 | GACGAAGA | 0.0867
106 | TCGCTTAA | 0.394
107 | AACGAATT | 0.36
108 | AGGAACAG | -0.257
109 | CCGATACG | 0.326
110 | GACCTTCA | -0.0961
111 | TAGATAAA | 0.057
112 | GACTCGAA | -0.121
113 | GACGAGGC | 0.163
114 | GAAACGGC | 0.2
115 | GGTTTACA | -0.0503
116 | GCTTACGA | 0.386
117 | ACAGTAAC | 0.00997
118 | CTTCGTGC | 0.0216
119 | AGTCGTTA | 0.273
120 | CTTCGTAA | 0.413
121 | ATCGTTAC | 0.264
122 | CCGTACCC | 0.433
123 | TCCGAGCA | 0.236
124 | AGAGAGCT | -0.169
125 | CCCGGTAC | 0.078

Row | Sequence | PBM E-score
126 | GACGATGC | -0.0114
127 | ATTAAACA | -0.163
128 | AAAGAAGT | -0.0866
129 | GCCTTTAA | -0.198
130 | GCCGGTAC | 0.129
131 | GGCTCCTA | -0.159
132 | TTACGAAA | 0.403
133 | ATCGCCGA | 0.00202
134 | CCACAGTC | -0.189
135 | ACACGGCA | 0.108
136 | ACAACTGT | -0.148
137 | AAGTTCGT | 0.319
138 | AGAACCCG | -0.0503
139 | GATCGATC | 0.171
140 | CGTTTAAG | 0.429
141 | AGTACGAA | 0.42
142 | ATATCGTC | 0.0456
143 | ATCGCTCC | 0.185
144 | TCACGAAA | -0.00573
145 | CCGAGCTA | 0.101
146 | AGCGCTAT | -0.048
147 | ATCGTAAA | 0.436
148 | CTTCGTCA | 0.117
149 | GATCGGGA | 0.0412
150 | AAAGATGT | -0.0546

Row | Sequence | PBM E-score
151 | GCCGTACC | 0.441
152 | CTTTGGAC | -0.0902
153 | AACCGGAG | -0.0216
154 | ACCGAGGT | 0.225
155 | AGATCGTG | -0.0112
156 | CATAGGAC | -0.091
157 | GCCTCTAC | -0.123
158 | GCTTGAGA | -0.0858
159 | GCTTCGTA | 0.441
160 | CTGAAGTA | -0.134
161 | GGTATGGA | -0.15
162 | TCGGTTAA | 0.387
163 | TCCTGAAA | -0.00548
164 | ATAGTATG | 0.0828
165 | CCTCCTTA | 0.032
166 | AATACGAC | 0.429
167 | AAAACGAC | 0.363
168 | GGTTGGAC | -0.241
169 | CGTAAACA | 0.385
170 | CGTATGGC | 0.4
171 | CGAACGTA | 0.214
172 | AAGTTGGT | 0.0141
